Compound activity: PubChem BioAssay, several laboratories
Most compounds without a hit are left out; they make up all but 3.5% or so of the library.
Mtb FBA inh = inhibits M. tuberculosis FBA enzyme. P9WQA3. purified M. tuberculosis FBA, fluorescence read-out. inhibition, % at 1 µM. hit rate 2.3% among 360,000. AID 588726; in the data active = inhibition above about 27%;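 also: 0% = vehicle and 100% = reference inhibitor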
Mtb UGM inh = Mtb UDP-galactopyranose mutase inhibition; P9WIQ1; purified UGM, fluorescence polarization probe displacement; inhibition, % at 10 µM; hit rate 0.06% among 320,000; in the data active = inhibition above about 10%, passing the limit was not always enough; inconclusive = no clear call, values can overlap the other calls
Target sequence (P9WIQ1 whole entry, looked up): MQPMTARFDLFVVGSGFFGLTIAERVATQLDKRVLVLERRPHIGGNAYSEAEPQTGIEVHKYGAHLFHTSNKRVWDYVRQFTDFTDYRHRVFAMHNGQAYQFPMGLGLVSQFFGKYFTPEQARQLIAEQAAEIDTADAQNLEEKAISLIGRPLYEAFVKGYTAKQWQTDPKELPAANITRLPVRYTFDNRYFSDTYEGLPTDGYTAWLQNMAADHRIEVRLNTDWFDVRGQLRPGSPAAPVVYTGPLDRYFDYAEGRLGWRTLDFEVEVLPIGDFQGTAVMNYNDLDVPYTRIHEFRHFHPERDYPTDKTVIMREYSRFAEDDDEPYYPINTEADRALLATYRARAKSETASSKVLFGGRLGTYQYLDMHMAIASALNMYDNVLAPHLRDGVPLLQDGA
Mtb betalactam = beta-lactam sensitization of Mtb H37Rv; M. tuberculosis H37Rv growth with meropenem, percent inhibition; AID 434955; inhibition, % at 25 µM; hit rate 0.27% among 330,000; call rule not given here;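 also: growth measured after seven days incubation then overnight dye step; 0% = bacteria only wells and 100% = bacteria with antibiotic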
Rv3671c protease = inhibitors of M. tuberculosis serine protease Rv3671c | P9WHR9 | AID 2606 | inhibition, % at 5.96 µM | hit rate 0.048% among 320,000; in the data active = inhibition above about 38%;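 also: extracellular domain of Rv3671c used as enzyme; 0% = enzyme with DMSO and 100% = no enzyme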
GDH-TPI counter = GDH-TPI coupled enzyme inhibition counter-screen. GDH-TPI coupled enzyme counterscreen, NADH absorbance. inhibition, % at 4.8 µM. hit rate 1.2% among 360,000; in the data active = inhibition above about 30%;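 also: 0% = DMSO wells and 100% = wells lacking the enzyme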
The depositor's hits bear a star; ? = inconclusive; . = not tested or not shown; + = active, no number.

SMILES | Mtb FBA inh | Mtb UGM inh | Mtb betalactam | Rv3671c protease | GDH-TPI counter
Cc1cc(C)n(CC(=O)N2CCc3ccccc32)c(=O)c1C#N | 1 | -3 | -3 | 1 | 2
O=C(NCCN1CCOCC1)C(=O)c1c[nH]c2ccccc12 | -4 | -1 | 2 | 4 | 27
CCN(C(=O)c1cccs1)C1CCS(=O)(=O)C1 (stereo not drawn) | 1 | . | . | . | -3
COCc1c(C(=O)Nc2nnc(C3CC3)s2)oc2ccccc12 | -1 | . | . | . | 44*
Fc1ccc(Nc2nnc(-c3ccncc3)s2)cc1Cl | 2 | . | . | . | 20
Cc1cc2[nH]c(=O)c(=O)[nH]c2cc1S(=O)(=O)NCC(C)c1ccccc1 (stereo not drawn) | 24 | . | . | . | 18
CCc1nc2ccc(C(=O)NCCN3CCOCC3)cn2c1N(CC)CCOC | -2 | . | . | . | -2
Cc1cc(=O)[nH]c(N/N=C/c2ccc(-c3ccc(F)cc3)o2)n1 | 0 | -2 | 91 | 9 | 37*
CC(C)C[C@@H](C(=O)O)N(Cc1cccc(CN([C@@H](CC(C)C)C(=O)O)S(C)(=O)=O)c1)S(C)(=O)=O | 2 | 1 | -10 | -10 | 3
CC1CN(Cc2cc(=O)oc3cc(O)c(Cl)cc23)CC(C)O1 (stereo not drawn) | + | 3 | -3 | 0 | 1
CCOc1c2ccc(C(=O)NCc3ccc(OC(F)(F)F)cc3)cc2nn1CC | 24 | -3 | 18 | 5 | 4
COc1ccc(-c2sc3ccccc3c2C#CCCO)cc1 | 6 | 1 | 95 | -21 | 9
Cc1ccc(C2N(C)c3ccccc3-c3nc4ccccc4n32)o1 (stereo not drawn) | 183* | -4 | 9 | 5 | 19
COc1ccc2c(c1)-c1ccccc1S(=O)(=O)N2C(C)=O | 31* | -1 | -3 | 0 | 13
CC1(C)CCc2cc(-c3ccnc(=S)[nH]3)ccc2O1 | 4 | 0 | 2 | -4 | 29
CCOC(=O)c1nc2sc3c(c2c(=O)n1C(C)C(=O)OCC)CCCC3 (stereo not drawn) | 135* | -2 | 88 | 6 | 11
CSc1cc(-c2ccncc2)nc(-c2ccc(Cl)cc2)c1 | 1 | 1 | 97 | -1 | 7
COc1ccccc1CNC(=O)CCN1C(=O)c2ccccc2C1=O | 117* | 2 | 0 | 3 | 2
FC(F)(F)C(F)(F)C(F)(F)c1nc2nc(Cl)c(Cl)nc2[nH]1 | 14 | . | . | . | 34*
COc1ccc(-c2cc(=Nc3ccccc3)c3cc(C)ccc3o2)cc1 | + | 0 | 15 | 1 | -1
CC(=O)c1ccc(NS(=O)(=O)Cc2ccccc2)cc1 | 1 | 0 | -2 | 1 | 35*
CC1(C)Cc2c(sc(NC(=O)c3ccco3)c2C#N)CO1 | -1 | -2 | -4 | 0 | 31*
O=C(N/N=C/C=N/NC(=O)c1ccco1)c1ccco1 | -1 | 1 | -4 | 4 | 54*
Cc1cc(=O)oc2cc(OCC(=O)N3CCC(O)CC3)c(Cl)cc12 | 14 | 0 | 1 | -3 | 10
CN1c2ccsc2/C(=N/NC(=O)c2c(F)cccc2F)CS1(=O)=O | 0 | 4 | 63 | 2 | 34*
SMILES | Mtb FBA inh | Mtb UGM inh | Mtb betalactam | Rv3671c protease | GDH-TPI counter
COc1ccc(NS(=O)(=O)c2cccc(C(=O)NNC(=O)CN3C(=O)NC(C)(C)C3=O)c2)cc1 | 1 | 1 | -1 | -5 | 1
Cc1ccc(-c2cc(C(=O)N3CCN(C(=O)c4ccco4)CC3)[nH]n2)cc1C | 0 | -1 | 2 | -2 | 1
Nc1nc2ccccc2n1C(=O)c1cccs1 | 2 | 0 | . | 5 | 61*
CC(C)(C)Nc1nc(-c2ccc3c(c2)CCN3C(=O)C2CC2)cs1 | 1 | 1 | 62 | 0 | 12
N#Cc1c(-c2ccco2)cc(-c2ccc(F)cc2)nc1N | 154* | -1 | 3 | -11 | 16
CCOC(=O)N1CCN(c2ncnc3c2[nH]c2ccc(F)cc23)CC1 | 10 | 0 | 5 | -4 | 6
Cc1ccccc1OCCCn1cc(C(=O)C(=O)N2CCOCC2)c2ccccc21 | 152* | -4 | -1 | -1 | 11
Cc1cc(=O)n2nc(N3CCCC(C(=O)NCc4ccccc4Cl)C3)sc2n1 (stereo not drawn) | 1 | 1 | -7 | 5 | 10
COc1cc(NC(=O)COc2cc(C)cc3oc(=O)cc(C)c23)cc(OC)c1OC | 5 | . | . | . | 3
CCN1CCN(c2ccc(S(=O)(=O)N3CCCCC3)cc2NC(=O)/C=C/c2ccc(OC)c(OC)c2)CC1 | -3 | 3 | 3 | -10 | 20
O=C(O)CC1(CC(=O)Nc2ccc3sccc3c2)CCCCC1 | -1 | 0 | -1 | -13 | -4
Cc1ccc(NC2CCCN(C(=O)c3cc(C(C)C)nn3C)C2)cc1C (stereo not drawn) | 2 | . | . | . | 13
CCN(CC)S(=O)(=O)c1cccc(-c2cn3cccnc3n2)c1 | 181* | 0 | -5 | -2 | 25
Cc1cc(C)nc(NS(=O)(=O)c2ccc(NC(=O)c3nn(-c4ccccc4)ccc3=O)cc2)n1 | -7 | 0 | 7 | -7 | 28
O=c1[nH]ncc(N/N=C\c2ccncc2)c1Cl | -4 | 0 | 5 | 0 | 44*
O=C(O)c1ccc(/C=N\Nc2ccccn2)cc1 | -3 | 2 | -3 | 3 | 54*
Cc1nc(Cl)cc(N/N=C/c2ccc(O)cc2O)n1 | 1 | -1 | -6 | 3 | 59*
O=C(N/N=C/c1cn(-c2ccccc2)nc1-c1cc2ccccc2o1)c1ccccc1Br | 3 | -1 | 39 | -10 | 31*
C(=N\NC1=NCCCCC1)/c1c[nH]c2ccccc12 | -4 | 1 | -15 | 0 | 39*
O=C(NCc1ccco1)c1cnn2cccnc12 | 5 | 0 | -4 | 3 | 10
S=C1NC2(CCCCC2)Nc2ccccc21 | 16 | 2 | -3 | -6 | 0
CCCn1nc2cc(C(=O)N(CC)c3ccc(OC)cc3)ccc2c1OCC | 40* | 3 | -1 | -11 | 0
Cc1cccc(S(=O)(=O)c2c(N)n(/N=C/c3ccccc3)c3nc4ccccc4nc23)c1 | -2 | 3 | 0 | 8 | 7
Cc1ccc(C(=O)NC(=O)OCCn2c(C)cnc2[N+](=O)[O-])cc1 | -2 | 1 | 2 | 0 | 17
CC(C)CC(=O)Nc1ccc(-c2cn3cccnc3n2)cc1 | + | 0 | -5 | -1 | 24
COCCNc1cc(C)c(C#N)c2nc3ccccc3n12 | 193* | 0 | 3 | -1 | 10
CN(C)S(=O)(=O)c1ccc(C(=O)Nc2nnc(SCC(=O)NCC3CCCO3)s2)cc1 (stereo not drawn) | -2 | 0 | 5 | 1 | 35*
CCOC(=O)c1sc(Nc2nc(OC)cc(OC)n2)nc1C | . | 1 | -3 | -4 | .
CCS(=O)(=O)Nc1ccc(C2=NN(C(=O)c3ccco3)C(c3cccc(F)c3)C2)cc1 (stereo not drawn) | 5 | 0 | 2 | -20 | 24
